Assay results from PubChem BioAssay (EPA / NIEHS).
The source made the active and inactive calls. Rule for the calls: active = hit-call score of the fitted dose curve at least 0.9, where 1 is the maximum; inactive = score below 0.9.

Key:
[1] = APR_HepG2_CellCycleArrest_1hr: Apredica 1-hour HepG2 Assay for Cell Cycle Arrest (AID 2282666); details: high-content imaging, actives raise or lower the signal
Method in brief: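 HepG2 cells exposed for 1 h to 0.39–200 uM compound (0.5% DMSO). Fixed, Hoechst-stained nuclei imaged by ArrayScan; DNA content quantified by Cell Cycle analysis; bidirectional fit against DMSO.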

[2] = APR_HepG2_CellLoss_1hr: Apredica 1-hour HepG2 Assay for Cell Loss (AID 2282668); details: high-content imaging;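 note: curves fitted both ways against DMSO so gain or loss of cells counts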
Method in brief: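 HepG2 cells were treated for 1 h with compound at 0.39–200 uM, in duplicate, in 0.5% DMSO. After formaldehyde fixation, Hoechst 33342-stained nuclei were imaged on an ArrayScan to count cells. Data were fitted bidirectionally versus DMSO.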

[3] = APR_HepG2_MicrotubuleCSK_1hr: Apredica 1-hour HepG2 Assay for Microtubule CSK Stabilty (AID 2282669); details: HepG2 microtubule cytoskeleton imaging, actives raise or lower the signal
Method in brief: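 HepG2 cells exposed 1 h to 0.39–200 uM compound (0.5% DMSO, duplicates), then formaldehyde-fixed, permeabilized and immunostained for alpha-tubulin with Hoechst nuclei. Imaged by ArrayScan high-content analysis; bidirectional fit versus DMSO.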

[4] = APR_HepG2_NuclearSize_1hr: Apredica 1-hour HepG2 Assay for Nuclear Size (AID 2282670); details: high-content imaging, actives raise or lower the signal
Method in brief: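 HepG2 cells dosed 1 hr with 0.39–200 uM compound (0.5% DMSO), formaldehyde-fixed, Hoechst 33342-stained and imaged at 20x; nuclear diameter from nuclear stain, fitted bidirectionally against DMSO.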

[5] = APR_HepG2_p53Act_1hr: Apredica 1-hour HepG2 Assay for p53 Activation (AID 2282671); details: high-content imaging, actives raise or lower the signal
Method in brief: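 HepG2 cells treated 1 h with compound at 0.39–200 uM (10 concentrations, duplicate) in 0.5% DMSO. Formaldehyde-fixed, permeabilised cells immunostained for p53 with Hoechst 33342; high-content imaging, bidirectional fit versus DMSO.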

[6] = APR_HepG2_MitoticArrest_1hr: Apredica 1-hour HepG2 Assay for Mitotic Arrest (AID 2282672); details: high-content imaging, actives raise or lower the signal
Method in brief: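 HepG2 cells exposed 1 hr to compounds at 0.39–200 uM (0.5% v/v DMSO final), then fixed in 3.7% formaldehyde and immunostained for phospho-histone H3 with Hoechst 33342. Mitotic arrest scored by automated fluorescence imaging, fitted bidirectionally versus DMSO.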

[7] = APR_HepG2_P-H2AX_1hr: Apredica 1-hour HepG2 Assay for H2AX Phosphorylation (AID 2282673); details: high-content imaging, actives raise or lower the signal
Method in brief: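 HepG2 dosed 1 hr at 0.39-200 uM (0.5% DMSO final), duplicate. Fixed in 3.7% formaldehyde, Triton permeabilized, immunostained for phospho-histone H2A.x (1:200) with Hoechst 33342; ArrayScan 20x imaging, bidirectional fit vs DMSO.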

[8] = APR_HepG2_MitoMass_1hr: Apredica 1-hour HepG2 Assay for Mitochondrial Mass (AID 2282674); details: high-content imaging, actives raise or lower the signal
Method in brief: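 HepG2 cells dosed 1 hr with 0.39-200 uM compound (0.5% DMSO), duplicate wells. Mitochondria stained with 250 nM MitoTracker Red CMXRos for 30 min before formaldehyde fixation, imaged at 20x by ArrayScan; bidirectional fit versus DMSO.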

[9] = APR_HepG2_CellCycleArrest_24hr: Apredica 24-hour HepG2 Assay for Cell Cycle Arrest (AID 2282905); details: imaging, actives raise or lower the signal;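 note: cell cycle arrest scored as ratio of 2N to 4N nuclear DNA content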
Method in brief: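 HepG2 cells were exposed to compounds at 0.39–200 uM (ten concentrations, duplicate) in 0.5% v/v DMSO for 24 hr. After formaldehyde fixation and Triton permeabilization, Hoechst 33342-stained nuclei were imaged at 20x; DNA content was quantified, with bidirectional fitting against DMSO.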

[10] = APR_HepG2_StressKinase_1hr: Apredica 1-hour HepG2 Assay for Stress Kinase (AID 2282906); details: HepG2 stress kinase (phospho-c-Jun) imaging, actives raise or lower the signal
Method in brief: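 HepG2 cells dosed 0.39-200 uM (0.5% DMSO) for 1 h, then formaldehyde-fixed. Stress kinase read by phospho-c-Jun immunofluorescence using high-content imaging; bidirectional fit vs DMSO.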

[11] = APR_HepG2_NuclearSize_24hr: Apredica 24-hour HepG2 Assay for Nuclear Size (AID 2282907); details: high-content imaging, actives raise or lower the signal
Method in brief: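 HepG2 human liver cells were exposed for 24 hr to compounds at 0.39–200 uM (ten concentrations, duplicate) in 0.5% v/v DMSO. They were then formaldehyde-fixed, Triton-permeabilized and Hoechst 33342-stained, and nuclear diameter was imaged at 20x. Bidirectional fits were made against DMSO.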

[12] = APR_HepG2_CellLoss_24hr: Apredica 24-hour HepG2 Assay for Cell Loss (AID 2282908); details: high-content imaging;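 for AC50: fit in both directions so a hit may be cell loss or gain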
Method in brief: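 Compounds were tested at 0.39–200 uM in duplicate with 0.5% v/v DMSO final. Cells were then fixed in 3.7% formaldehyde, Hoechst 33342 nuclei were imaged at 20x by HCS, and cell number was fitted bidirectionally against DMSO.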

[13] = APR_HepG2_MicrotubuleCSK_24hr: Apredica 24-hour HepG2 Assay for Microtubule CSK Stabilty (AID 2282909); details: HepG2 microtubule cytoskeleton imaging, actives raise or lower the signal
Method in brief: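 HepG2 cells exposed 24 h to compounds at 0.39–200 uM (duplicate, 0.5% v/v DMSO final), then fixed, permeabilized and immunostained for alpha-tubulin with Hoechst 33342. Cytoskeleton imaged at 20x; bidirectional fit versus DMSO baseline.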

[14] = APR_HepG2_MitoticArrest_24hr: Apredica 24-hour HepG2 Assay for Mitotic Arrest (AID 2282910); details: high-content imaging, actives raise or lower the signal
Method in brief: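 HepG2 human liver cells were exposed to compounds at 0.39–200 uM (10 concentrations, duplicate) in 0.5% v/v DMSO for 24 hr, then fixed and immunostained for phospho-histone H3 with Hoechst 33342. Mitotic arrest came from HCS fluorescent imaging, fitted bidirectionally against DMSO.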

[15] = APR_HepG2_MitoMass_24hr: Apredica 24-hour HepG2 Assay for Mitochondrial Mass (AID 2282912); details: high-content imaging, actives raise or lower the signal
Method in brief: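 Human HepG2 liver cells were exposed for 24 hr to compounds at 0.39–200 uM (duplicates, 0.5% v/v DMSO final). They were stained live with 250 nM MitoTracker Red CMXRos for 30 min, fixed in 3.7% formaldehyde, and imaged by HCS fluorescence; signals were fitted bidirectionally against DMSO.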

[16] = APR_HepG2_p53Act_24hr: Apredica 24-hour HepG2 Assay for p53 Activation (AID 2282913); details: high-content imaging, actives raise or lower the signal;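 note: p53 protein immunofluorescence averaged per cell in HepG2 with Hoechst nuclei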
Method in brief: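 Following 24 hr dosing of HepG2 at 0.39–200 uM, the cells undergo formaldehyde fixation, Triton permeabilization and multiplexed antibody labeling that includes p53 (Cy5). Signal from the imaging is referenced to DMSO solvent controls.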

[17] = APR_HepG2_CellCycleArrest_72hr: Apredica 72-hour HepG2 Assay for Cell Cycle Arrest (AID 2282914); details: high-content imaging, actives raise or lower the signal
Method in brief: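 Using multiplexed high-content imaging, HepG2 nuclei stained with Hoechst 33342 (2 ug/mL) were analysed for DNA content after fixation and permeabilization. Treatment lasted 72 hr across 0.39–200 uM in duplicate with final DMSO 0.5% v/v; DMSO served as negative control.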

[18] = APR_HepG2_CellLoss_72hr: Apredica 72-hour HepG2 Assay for Cell Loss (AID 2282915); details: high-content imaging
Method in brief: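 HepG2 cells were exposed for 72 hr to compounds at 0.39–200 uM (ten concentrations, duplicate) in 0.5% v/v final DMSO. Nuclei were stained with Hoechst 33342 after 3.7% formaldehyde fixation, imaged at 20x, and counted; fits bidirectional versus DMSO.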

[19] = APR_HepG2_MitoMembPot_1hr: Apredica 1-hour HepG2 Assay for Mitochondrial Membrane Potential (AID 2282675); details: imaging, actives raise or lower the signal
Method in brief: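 HepG2 cells dosed 1 hour with 0.39–200 uM compound in duplicate, 0.5% DMSO final. MitoTracker Red CMXRos (250 nM, 30 min) loaded before formaldehyde fixation; fluorescence quantified by high-content imaging, bidirectional fitting versus DMSO.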

[20] = APR_HepG2_MitoMembPot_24hr: Apredica 24-hour HepG2 Assay for Mitochondrial Membrane Potential (AID 2282911); details: imaging, actives raise or lower the signal
Method in brief: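 Mitochondrial dye uptake (MitoTracker Red CMXRos, 250 nM, 30 min pre-fixation) in HepG2 after 24 hr compound exposure, 0.39–200 uM; ArrayScan images at 20x, activity fitted in both directions relative to DMSO.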

Measured: AC50

C#CCC1=C(C)C(OC(=O)C2C(C=C(C)C)C2(C)C)CC1=O (stereo not given)
active: [9] 151 µM | [12] 89.4 µM | [17] 104 µM
inactive: [1] | [2] | [3] | [4] | [5] | [6] | [7] | [8] | [10] | [11] | [13] | [14] | [15] | [16] | [18]

Cc1cc(C2CC2)nc(Nc2ccccc2)n1
inactive: [2] | [3] | [4] | [5] | [6] | [7] | [8] | [9] | [10] | [11] | [14] | [20] | [15] | [16] | [17]
active: [19] 29.2 µM | [12] 60.5 µM | [18] 75.7 µM

CN(C)NC(=O)CCC(=O)O
inactive: [1] | [2] | [3] | [4] | [5] | [7] | [8] | [9] | [10] | [11] | [12] | [14] | [20] | [15] | [16] | [17] | [18]

CCOC(=O)CC(SP(=O)(OC)OC)C(=O)OCC (stereo not given)
inactive: [1] | [2] | [3] | [4] | [7] | [8] | [9] | [10] | [11] | [12] | [14] | [15] | [16] | [17] | [18]

Nc1nc(N)nc(NC2CC2)n1
inactive: [2] | [3] | [4] | [5] | [6] | [7] | [8] | [9] | [10] | [11] | [12] | [13] | [14] | [15] | [16] | [17] | [18]

C[N+]1(C)CCCCC1
inactive: [1] | [2] | [3] | [4] | [7] | [8] | [9] | [10] | [11] | [12] | [14] | [15] | [16] | [17] | [18]

CCCCOC(=O)c1ccccc1C(=O)O
inactive: [1] | [2] | [3] | [4] | [5] | [7] | [8] | [9] | [10] | [11] | [12] | [13] | [14] | [15] | [16] | [17] | [18]

CNC(=O)Oc1cccc2c1OC(C)(C)O2
inactive: [1] | [2] | [3] | [4] | [5] | [6] | [7] | [8] | [10] | [11] | [14] | [20] | [15] | [16] | [17]
active: [9] 127 µM | [12] 83.8 µM | [18] 86.6 µM
